Assay [1] can be described thus: antimalarial activity against Dd2 strain (AID 2302;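 active = growth inhibition above 50% at the single 2 µM test dose, taken to imply half-maximal potency below 2 µM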;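 note: 0% = DMSO untreated growth and 100% = chloroquine plus artemisinin killed control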). Conditions: P. falciparum Dd2 in RBCs, LDH growth readout, 72 h; at 2 µM; hits give high values.
Assay [2] can be described thus: HepG2 cytotoxicity, primary screen, cytotoxicity control for P. falciparum antimalarial project, cell-based, ATP luminescence (AID 2303;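 active = inhibition above 50%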;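 note: 0% = DMSO wells and 100% = digitonin-killed cells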). As to conditions: HepG2 viability, 24-48 h, at 10 µM, hits give high values.
In assay [3] the target is L-lactate dehydrogenase (Plasmodium falciparum (isolate CDC / Honduras)) (UniProt Q27743). The experiment in a line: PfLDH activity inhibition – cell lysate, 3D7 strain, counter-screen for P. falciparum growth inhibition project (AID 2304).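 Note: 0% = vehicle and 100% = reference inhibitor.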 As to conditions: P. falciparum 3D7 crude extract, LDH APAD/NBT absorbance; at 2 µM; hits give high values.
A short description of assay [4]: inhibition of 3D7 malaria parasite growth – strain 3D7 (AID 2306).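 Note: 0% = DMSO wells and 100% = chloroquine plus artemisinin control wells.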 As to conditions: P. falciparum 3D7 erythrocytic growth, LDH absorbance, 72 h; at 2 µM; hits give high values.
Assay [5] concerns the target Calcium-dependent protein kinase 1 (Plasmodium falciparum (isolate 3D7)) (UniProt P62344). The experiment in a line: PfCDPK1 kinase inhibitors, biochemical, TCAMS library (AID 1159585; cut-off not given, nearly all actives have IC50 up to about 0.98 µM;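 note: inhibitors leave more ATP so luminescence rises with inhibition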). As to conditions: recombinant PfCDPK1, Kinase-Glo ATP depletion luminescence.
Assay [6] concerns the target Plasmodium falciparum protein kinase 6 (PK6, PF3D7_1337100) (UniProt Q8IDW1). The experiment in a line: PfPK6 kinase inhibitors, biochemical, TCAMS library (AID 1159586). As to conditions: recombinant PfPK6, Kinase-Glo ATP depletion luminescence.
The target of assay [7] is Protein kinase 7 (PK7), Plasmodium falciparum 3D7 (PF3D7_0213400) (UniProt Q7YTF7). The experiment in a line: inhibition of Plasmodium PK7 catalytic activity – biochemical, TCAMS antimalarial set, Kinase-Glo luminescence (AID 1159587). As to conditions: recombinant PfPK7, Kinase-Glo ATP depletion luminescence.
The target of assay [8] is Calcium-dependent protein kinase 4 (Plasmodium falciparum (isolate 3D7)) (UniProt Q8IBS5). The experiment in a line: PfCDPK4 kinase inhibitors, biochemical, TCAMS library (AID 1159588; cut-off not given, nearly all actives have IC50 up to about 0.91 µM). Conditions: recombinant PfCDPK4, Kinase-Glo ATP depletion luminescence. In general terms: Kinase-Glo reads ATP consumption through a luciferase reaction.

A number with no mark means an inactive call. For part of these data: Measured potencies and affinities stand elsewhere. The source made the active and inactive calls. Unless noted, the rule behind the calls is not given here.

Chain of Calcium-dependent protein kinase 1 (Plasmodium falciparum (isolate 3D7)) (P62344 whole entry, looked up): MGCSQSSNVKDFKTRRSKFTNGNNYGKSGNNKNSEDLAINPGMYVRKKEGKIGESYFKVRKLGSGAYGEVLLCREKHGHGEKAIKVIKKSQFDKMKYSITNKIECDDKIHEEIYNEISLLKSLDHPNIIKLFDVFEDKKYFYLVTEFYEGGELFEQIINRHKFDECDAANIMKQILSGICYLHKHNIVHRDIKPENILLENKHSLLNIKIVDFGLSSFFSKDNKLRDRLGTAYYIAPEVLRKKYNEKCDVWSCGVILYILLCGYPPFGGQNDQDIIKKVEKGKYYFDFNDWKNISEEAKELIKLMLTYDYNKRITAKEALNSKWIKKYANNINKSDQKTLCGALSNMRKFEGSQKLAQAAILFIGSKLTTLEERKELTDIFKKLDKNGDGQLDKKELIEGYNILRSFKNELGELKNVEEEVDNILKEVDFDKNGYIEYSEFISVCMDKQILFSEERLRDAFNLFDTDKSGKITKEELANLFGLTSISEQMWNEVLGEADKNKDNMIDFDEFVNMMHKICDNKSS
Chain of Calcium-dependent protein kinase 4 (Plasmodium falciparum (isolate 3D7)) (Q8IBS5 whole entry, looked up): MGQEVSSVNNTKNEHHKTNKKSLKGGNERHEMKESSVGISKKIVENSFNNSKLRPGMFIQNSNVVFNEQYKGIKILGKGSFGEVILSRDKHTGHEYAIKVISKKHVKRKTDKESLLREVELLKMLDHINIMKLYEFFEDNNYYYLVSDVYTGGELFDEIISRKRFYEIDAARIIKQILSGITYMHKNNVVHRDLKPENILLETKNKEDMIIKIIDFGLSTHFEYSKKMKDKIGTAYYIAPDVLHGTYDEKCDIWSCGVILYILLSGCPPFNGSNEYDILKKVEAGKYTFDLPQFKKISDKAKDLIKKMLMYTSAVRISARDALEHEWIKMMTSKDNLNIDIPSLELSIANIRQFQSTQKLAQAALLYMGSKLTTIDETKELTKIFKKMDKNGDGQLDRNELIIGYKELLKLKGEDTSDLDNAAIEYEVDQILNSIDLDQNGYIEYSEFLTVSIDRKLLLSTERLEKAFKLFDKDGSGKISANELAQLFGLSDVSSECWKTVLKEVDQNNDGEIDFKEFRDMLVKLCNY
Chain of Protein kinase 7 (PK7), Plasmodium falciparum 3D7 (PF3D7_0213400) (Q7YTF7 1-343): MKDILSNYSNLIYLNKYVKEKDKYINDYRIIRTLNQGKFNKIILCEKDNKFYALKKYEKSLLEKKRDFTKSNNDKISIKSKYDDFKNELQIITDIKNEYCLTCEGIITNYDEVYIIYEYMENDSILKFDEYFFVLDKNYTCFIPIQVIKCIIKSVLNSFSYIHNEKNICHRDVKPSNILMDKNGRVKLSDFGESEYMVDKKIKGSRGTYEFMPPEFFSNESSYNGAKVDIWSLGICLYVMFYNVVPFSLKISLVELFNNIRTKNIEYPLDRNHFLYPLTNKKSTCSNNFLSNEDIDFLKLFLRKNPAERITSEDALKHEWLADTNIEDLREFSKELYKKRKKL
Chain of Plasmodium falciparum protein kinase 6 (PK6, PF3D7_1337100) (Q8IDW1 1-305): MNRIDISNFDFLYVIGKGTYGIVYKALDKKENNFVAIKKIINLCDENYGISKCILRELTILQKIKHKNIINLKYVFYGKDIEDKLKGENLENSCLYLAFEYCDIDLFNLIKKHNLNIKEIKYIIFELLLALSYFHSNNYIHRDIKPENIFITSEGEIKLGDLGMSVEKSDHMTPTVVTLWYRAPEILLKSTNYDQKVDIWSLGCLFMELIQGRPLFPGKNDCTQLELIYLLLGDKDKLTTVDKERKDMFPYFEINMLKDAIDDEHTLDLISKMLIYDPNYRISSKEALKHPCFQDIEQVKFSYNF
Chain of L-lactate dehydrogenase (Plasmodium falciparum (isolate CDC / Honduras)) (Q27743 whole entry, looked up): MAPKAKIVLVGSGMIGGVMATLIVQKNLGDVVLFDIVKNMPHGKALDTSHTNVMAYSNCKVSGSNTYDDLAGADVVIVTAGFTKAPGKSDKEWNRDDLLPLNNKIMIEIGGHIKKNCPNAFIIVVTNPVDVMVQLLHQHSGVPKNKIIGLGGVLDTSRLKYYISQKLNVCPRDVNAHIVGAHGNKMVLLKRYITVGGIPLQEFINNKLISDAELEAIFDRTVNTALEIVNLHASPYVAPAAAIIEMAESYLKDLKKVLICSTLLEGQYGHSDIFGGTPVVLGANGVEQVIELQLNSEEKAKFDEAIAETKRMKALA

`Cc1ccc2ncc(Cl)c(CCN3CCC(NCc4ccc5c(n4)NC(=O)CS5)CC3)c2n1`: the figures for the growth inhibition in assay [1] and in assay [4] were 12% and 90% (active), respectively. Also, the inhibition was 13% in assay [2] and -3% in assay [3]. For the same molecule, the outcome in assay [5], in assay [6], in assay [7] and in assay [8] was inactive.
Turning to `C[C@@H](NC(=O)NC(CCN1CCC2(CC1)CN(S(C)(=O)=O)c1ccccc12)c1ccc(Cl)c(Cl)c1)c1ccccc1` (stereo partly drawn), the growth inhibition in assay [1] was 88% (active); in assay [4], 92% (active). The results for the inhibition in assay [2] and in assay [3] were 15% and 3%, respectively. In addition, the outcome in assay [5], in assay [6], in assay [7] and in assay [8] was inactive.
As for `O=C(Nc1cc2cc(-c3ccc(CN4CCCCC4)cc3)ccc2n2cnnc12)NC1CCCC1`, the growth inhibition is 98% (active) in assay [1] and 100% (active) in assay [4]. For the same molecule, the results for the inhibition in assay [2] and in assay [3] were 78% (active) and -4%, respectively. Moreover, the result in assay [5], in assay [6], in assay [7] and in assay [8] was inactive.
Consider `O=C(Nc1ccccc1)Nc1cccc(-c2cccc(-c3nc4ccc(F)cc4[nH]3)c2)c1`, for which the growth inhibition in assay [1] is 41%; in assay [4] it was 99% (active). Moreover, the values for the inhibition in assay [2] and in assay [3] were 38% and 4%, respectively. The outcome in assay [5], in assay [6], in assay [7] and in assay [8] was inactive.
In the case of `O=C(NC1CCN(CCCOc2ccnc3cc(Cl)ccc23)C1)c1ccc(Br)cc1` (stereo not drawn), the values for the growth inhibition in assay [1] and in assay [4] were 87% (active) and 86% (active), respectively. Besides, the inhibition is 21% in assay [2] and 2% in assay [3]. Besides, the outcome in assay [5], in assay [6], in assay [7] and in assay [8] was inactive.
Take `O=C(Nc1cccc(C(F)(F)F)c1)c1cccc2[nH]c(C(F)(F)F)nc12`: the results for the growth inhibition in assay [1] and in assay [4] were 98% (active) and 100% (active), respectively. In addition, the inhibition was 81% (active) in assay [2] and -7% in assay [3]. Further, the result in assay [5], in assay [6], in assay [7] and in assay [8] was inactive.
On to `O=C(NC1CCC(N2CCC(c3nc4ccccc4s3)CC2)CC1)c1cc2ccccc2[nH]1` (stereo not drawn), for which the growth inhibition was 37% in assay [1] and 94% (active) in assay [4]. The inhibition in assay [2] was 23%; in assay [3], -1%. Also, the outcome in assay [5], in assay [6], in assay [7] and in assay [8] was inactive.
For `CN(c1ccc2c(c1)nc(NC(=O)C1(c3cc(F)ccc3F)CC1)n2C)c1ccnc(Nc2cccc(CS(C)(=O)=O)c2)n1`, the values for the growth inhibition in assay [1] and in assay [4] were 46% and 89% (active), respectively. Besides, the inhibition in assay [2] was 42%; in assay [3], 6%. In addition, the outcome in assay [5], in assay [6], in assay [7] and in assay [8] was inactive.
Take `Cc1cc(F)ccc1-c1nc(NCCCN2CCCC2=O)nc2c1ccc(=O)n2-c1c(F)cccc1F`: the growth inhibition was 80% (active) in assay [1] and 88% (active) in assay [4]. The values for the inhibition in assay [2] and in assay [3] were -7% and -5%, respectively. Further, the result in assay [5], in assay [6], in assay [7] and in assay [8] was inactive.
Consider `Cc1cccc2[nH]c(-c3ccc(-c4cccc(CNCc5ccccc5)c4)s3)nc12`, for which the growth inhibition in assay [1] was 50% (active); in assay [4], 99% (active). In addition, the results for the inhibition in assay [2] and in assay [3] were 3% and -3%, respectively. Further, the result in assay [5], in assay [6], in assay [7] and in assay [8] was inactive.
As to `Nc1nc(N)c2c(Cl)c(CNc3cccc(C(=O)O)c3)ccc2n1`, the growth inhibition is 97% (active) in assay [1] and 93% (active) in assay [4]. The figures for the inhibition in assay [2] and in assay [3] were 69% (active) and 7%, respectively. Moreover, the outcome in assay [5], in assay [6], in assay [7] and in assay [8] was inactive.
As for `CO/C(=C\C=C\c1cc2cc(Cl)c(Cl)cc2[nH]1)C(=O)NCCCN(C)CCN(C)c1ccccc1`, the figures for the growth inhibition in assay [1] and in assay [4] were 59% (active) and 96% (active), respectively. In addition, the figures for the inhibition in assay [2] and in assay [3] were 38% and 0%, respectively. Also, the outcome in assay [5], in assay [6], in assay [7] and in assay [8] was inactive.
In the case of `OCCOCCNCc1cccc(C#Cc2cc3ncnc(Nc4ccc(OCc5cccc(F)c5)c(Cl)c4)c3s2)n1`, the values for the growth inhibition in assay [1] and in assay [4] were 46% and 96% (active), respectively. The inhibition in assay [2] is 35%; in assay [3], 0%. The result in assay [5], in assay [6], in assay [7] and in assay [8] was inactive.
Turning to `CN(C)CCCOc1cccc(CCNCc2cccc(Oc3ccc(Cl)cc3)c2)c1`, the growth inhibition was 67% (active) in assay [1] and 93% (active) in assay [4]. For the same molecule, the inhibition in assay [2] is 72% (active); in assay [3] it was -3%. In addition, the outcome in assay [5], in assay [6], in assay [7] and in assay [8] was inactive.
For the molecule `O=C(c1ccc2ccccc2n1)N1CCCc2cc(Br)ccc21`, the figures for the growth inhibition in assay [1] and in assay [4] were 74% (active) and 97% (active), respectively. The inhibition was 19% in assay [2] and -3% in assay [3]. Besides, the outcome in assay [5], in assay [6], in assay [7] and in assay [8] was inactive.
`COc1ccc(CCN2CCC(NCc3cccc(N(C)C)c3)CC2)cc1`: the figures for the growth inhibition in assay [1] and in assay [4] were 7% and 98% (active), respectively. In addition, the inhibition in assay [2] is 18%; in assay [3] it was 2%. Further, the outcome in assay [5], in assay [6], in assay [7] and in assay [8] was inactive.
As to `Cc1cc(NCCC(=O)NCCOc2ccccc2)nc(Nc2ccccc2)n1`, the growth inhibition in assay [1] is 55% (active); in assay [4], 94% (active). For the same molecule, the inhibition in assay [2] was 26%; in assay [3] it was -1%. The result in assay [5], in assay [6], in assay [7] and in assay [8] was inactive.
As to `COc1ccc2nccc(N3CCC(NCCNCc4ccc5c(n4)NC(=O)CO5)C3)c2n1` (stereo not drawn), the growth inhibition in assay [1] is 47%; in assay [4], 100% (active). In addition, the inhibition was 0% in assay [2] and 3% in assay [3]. The outcome in assay [5], in assay [6], in assay [7] and in assay [8] was inactive.
On to `CC(=O)Nc1ccc(CN(Cc2ccc(F)cc2)Cc2ccc3c(c2)OCO3)cc1`, for which the growth inhibition in assay [1] is 87% (active); in assay [4], 91% (active). Further, the inhibition in assay [2] is 3%; in assay [3] it was 6%. In addition, the outcome in assay [5], in assay [6], in assay [7] and in assay [8] was inactive.
For the molecule `CC1(C)N=C(N)N=C(N)N1OCc1cccc2c1ccc1ccccc12`, the figures for the growth inhibition in assay [1] and in assay [4] were 97% (active) and 95% (active), respectively. The inhibition is 63% (active) in assay [2] and 4% in assay [3]. Also, the result in assay [5], in assay [6], in assay [7] and in assay [8] was inactive.
Regarding `Cc1[nH]c(C)c(-c2ccc(OCc3ccccc3)cc2)c(=O)c1Br`, the growth inhibition in assay [1] was 96% (active); in assay [4], 97% (active). The inhibition in assay [2] is 19%; in assay [3], -2%. The result in assay [5], in assay [6], in assay [7] and in assay [8] was inactive.

For orientation: inhibition means the relative decrease from the control value, in per cent.

These data come from PubChem BioAssay.
